Data: PubChem BioAssay (Tox21)
Values joined by “and” are separate entries in the source; they are usually repeats but may differ in a detail not shown here. Equal entries are not always repeated. Records with an inconclusive call do not appear. A call without a number means that no potency is given here. Some structures have more than one record in an assay (separate samples or runs), and their calls can disagree. Active and inactive are the calls of the source. Unless noted, the call rests on the fitted dose curve; in most records, active means well fitted curve in the direction sought with a large enough effect in the repeat runs; inconclusive means weak or mixed curves; inactive means no such curve, though single readings can be large; an effect the other way counts as inactive or inconclusive.

Key:
[1] = A CellTox Green Cytotoxicity Assay to monitor cytotoxicity in HEK293 cells - 32 hour (AID 1224881); further: nearly all actives have a fitted effect of over 40% in size; further: potency means the concentration at half of the fitted maximal effect
Procedure, shortened: (§1)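 Dead-cell fluorescence measured kinetically: asymmetric cyanine dye, HEK293, 600 cells/well, 5 h settle, 23 nL cpd/DMSO, 37 C, reads 0–40 h every 8 h.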

[2] = A CellTox Green Cytotoxicity Assay to monitor cytotoxicity in HepG2 cells - 0 hour (AID 1224882); further: nearly all actives have a fitted effect of over 35% in size; further: potency means the concentration at half of the fitted maximal effect
Procedure, shortened: (§2)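 First, HepG2 cells (600/well) mixed with reagent were plated; second, after 5 h at 37 C they received compounds via pintool; third, fluorescence was measured at 0 h through 40 h at 8 h intervals.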

[3] = A CellTox Green Cytotoxicity Assay to monitor cytotoxicity in HepG2 cells - 32 hour (AID 1224883); further: nearly all actives have a fitted effect of over 50% in size; further: potency means the concentration at half of the fitted maximal effect
Procedure, shortened: as §2

[4] = A CellTox Green Cytotoxicity Assay to monitor cytotoxicity in HEK293 cells - 8 hour (AID 1224884); further: nearly all actives have a fitted effect of over 35% in size; further: potency means the concentration at half of the fitted maximal effect
Procedure, shortened: as §1

[5] = qHTS RealTime-Glo MT Cell Viability Assay in HepG2 cells - 16 hour (AID 1224885); further: nearly all actives have a fitted effect of over 50% in size; further: potency means the concentration at half of the fitted maximal effect
Procedure, shortened: (§3)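 qHTS, HepG2, 600 cells/well, RealTime-Glo (NanoLuc + prosubstrate) added with cells; 5 h preincubation; DMSO compound addition; 37 C; luminescence at 0/8/16/24/32/40 h.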

[6] = qHTS RealTime-Glo MT Cell Viability Assay in HEK293 cells - 24 hour (AID 1224886); further: nearly all actives have a fitted effect of over 50% in size; further: potency means the concentration at half of the fitted maximal effect
Procedure, shortened: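 Assay medium contained NanoLuc luciferase plus cell-permeant prosubstrate, added with HEK293 cells at 600 cells/well. After 5 h at 37 C/5% CO2 compounds were added; plates stayed at 37 C for 40 h with serial luminescence reads.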

[7] = qHTS RealTime-Glo MT Cell Viability Assay in HEK293 cells - 8 hour (AID 1224887); further: nearly all actives have a fitted effect of over 50% in size; further: potency means the concentration at half of the fitted maximal effect
Procedure, shortened: (§4)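 600 HEK293 cells per well, dispensed already mixed with RealTime-Glo MT reagents. Compound dosing came 5 h later. The same wells were read for luminescence at 0, 8, 16, 24, 32 and 40 h of exposure at 37 C.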

[8] = A CellTox Green Cytotoxicity Assay to monitor cytotoxicity in HEK293 cells - 16 hour (AID 1224888); further: nearly all actives have a fitted effect of over 35% in size; further: potency means the concentration at half of the fitted maximal effect
Procedure, shortened: as §1

[9] = A CellTox Green Cytotoxicity Assay to monitor cytotoxicity in HepG2 cells - 8 hour (AID 1224890); further: nearly all actives have a fitted effect of over 45% in size; further: potency means the concentration at half of the fitted maximal effect
Procedure, shortened: as §2

[10] = qHTS assay to identify small molecule antagonists of the androgen receptor (AR) signaling pathway using the MDA cell line in the presence of 0.5 nM R1881 - cell viability counter screen (AID 1259242); further: nearly all actives have a fitted effect of over 45% in size; further: potency means the concentration at half of the fitted maximal effect
Procedure, shortened: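 qHTS format. MDA-kb2 (MMTV-luc, AR/GR responsive) + cpd + 0.5 nM R1881 final, 16 hr 37C/0% CO2 → CellTiter-Fluor 30 min → fluorescence intensity.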

[11] = target: Estrogen receptor (Homo sapiens) (UniProt P03372); test: qHTS assay to identify small molecule antagonists of the estrogen receptor alpha (ER-alpha) signaling pathway using the BG1 cell line in the presence of 0.1 nM 17-beta-estradiol (AID 1259244); further: nearly all actives have a fitted effect of over 50% in size; further: potency means the concentration at half of the fitted maximal effect
Chain of Estrogen receptor (Homo sapiens) (P03372 whole entry, looked up): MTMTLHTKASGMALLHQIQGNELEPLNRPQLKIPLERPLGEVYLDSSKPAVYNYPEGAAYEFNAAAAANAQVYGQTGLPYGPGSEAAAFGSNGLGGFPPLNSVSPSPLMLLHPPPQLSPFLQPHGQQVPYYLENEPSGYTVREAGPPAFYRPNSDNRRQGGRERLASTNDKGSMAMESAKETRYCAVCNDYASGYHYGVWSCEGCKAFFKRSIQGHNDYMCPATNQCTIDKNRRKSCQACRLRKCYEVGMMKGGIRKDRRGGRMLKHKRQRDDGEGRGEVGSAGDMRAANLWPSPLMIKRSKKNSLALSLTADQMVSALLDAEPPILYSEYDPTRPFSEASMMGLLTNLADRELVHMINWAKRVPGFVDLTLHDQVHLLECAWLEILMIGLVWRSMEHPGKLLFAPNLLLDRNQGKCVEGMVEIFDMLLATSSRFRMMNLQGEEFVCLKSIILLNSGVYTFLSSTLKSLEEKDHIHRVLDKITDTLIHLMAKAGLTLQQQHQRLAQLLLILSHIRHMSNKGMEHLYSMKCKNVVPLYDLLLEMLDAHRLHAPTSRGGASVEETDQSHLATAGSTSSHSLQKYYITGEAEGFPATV
Procedure, shortened: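 Reporter is a stably transfected luciferase under four estrogen responsive elements in VM7Luc4E2 cells expressing native full-length ER-alpha; inhibition of 0.1 nM (final) 17beta-estradiol-driven signal over 22 h is read by luminescence.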

[12] = qHTS assay to identify small molecule phospholipidosis (PLD) inducers (AID 1259344; active means well fitted curve in the direction sought with a large enough effect; an effect the other way counts as inactive or inconclusive; further: potency means the concentration at half of the fitted maximal effect)
Procedure, shortened: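 Accumulated phospholipid, stained red by LipidTOX during 24 h compound treatment of HepG2 cells at 37 C, is quantified from images as pit number and intensity, normalised per cell using Hoechst-stained nuclei.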

[13] = qHTS assay to identify small molecule HDAC inhibitors (AID 1259364); further: potency means the concentration at half of the fitted maximal effect;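 further: wild-type HCT-116 cells with endogenous class I/II HDAC activity; nearly all actives have a fitted effect of over 45% in size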
Procedure, shortened: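 Quantitative high-throughput format: overnight-seeded HCT-116 cells got compounds for 2 hr at 37C; HDAC-Glo I/II reagent added, 30 min RT, luminescence measured.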

[14] = qHTS RealTime-Glo MT Cell Viability Assay in HepG2 cells - 0 hour (AID 1224889); further: nearly all actives have a fitted effect of over 50% in size
Procedure, shortened: as §3

[15] = qHTS assay to identify small molecule antagonists of the estrogen receptor alpha (ER-alpha) signaling pathway using the BG1 cell line in the presence of 0.1 nM 17-beta-estradiol - cell viability counter screen (AID 1259241); further: nearly all actives have a fitted effect of over 40% in size; further: potency means the concentration at half of the fitted maximal effect
Procedure, shortened: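 CellTiter-Fluor read (30 min, 37C) on ER-alpha/ERE-luc VM7Luc4E2 cells; 22 hr compound treatment; agonist 0.1 nM E2 final; same-well multiplex.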

[16] = target: Androgen receptor (Homo sapiens) (UniProt P10275); test: qHTS assay to identify small molecule antagonists of the androgen receptor (AR) signaling pathway using the MDA cell line in the presence of 0.5 nM R1881 (AID 1259243); further: nearly all actives have a fitted effect of over 50% in size; further: potency means the concentration at half of the fitted maximal effect
Chain of Androgen receptor (Homo sapiens) (P10275 whole entry, looked up): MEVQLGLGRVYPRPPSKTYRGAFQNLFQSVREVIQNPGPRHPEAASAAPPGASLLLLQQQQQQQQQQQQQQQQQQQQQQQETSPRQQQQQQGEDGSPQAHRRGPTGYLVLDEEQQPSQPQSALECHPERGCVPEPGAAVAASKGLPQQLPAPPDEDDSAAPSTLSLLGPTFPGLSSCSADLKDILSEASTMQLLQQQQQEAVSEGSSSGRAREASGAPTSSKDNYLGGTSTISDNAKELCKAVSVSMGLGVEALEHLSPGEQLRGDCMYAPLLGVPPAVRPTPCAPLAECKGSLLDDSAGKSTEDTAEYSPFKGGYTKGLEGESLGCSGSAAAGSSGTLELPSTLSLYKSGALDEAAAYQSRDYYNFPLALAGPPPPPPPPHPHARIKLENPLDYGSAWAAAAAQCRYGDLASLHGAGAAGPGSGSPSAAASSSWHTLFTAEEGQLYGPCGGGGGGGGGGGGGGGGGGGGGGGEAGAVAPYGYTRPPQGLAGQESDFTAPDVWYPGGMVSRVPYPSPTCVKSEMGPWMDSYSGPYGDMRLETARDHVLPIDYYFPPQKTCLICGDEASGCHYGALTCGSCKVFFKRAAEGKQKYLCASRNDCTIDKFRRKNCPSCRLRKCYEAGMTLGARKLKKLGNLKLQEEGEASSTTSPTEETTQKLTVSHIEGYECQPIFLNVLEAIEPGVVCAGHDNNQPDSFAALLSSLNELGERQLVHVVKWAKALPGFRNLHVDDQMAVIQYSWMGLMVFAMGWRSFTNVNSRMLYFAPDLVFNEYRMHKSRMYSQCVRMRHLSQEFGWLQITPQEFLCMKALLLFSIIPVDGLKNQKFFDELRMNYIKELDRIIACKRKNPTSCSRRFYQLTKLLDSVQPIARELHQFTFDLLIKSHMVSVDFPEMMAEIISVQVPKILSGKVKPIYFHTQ
Procedure, shortened: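 Antagonist mode quantitative HTS in MDA-kb2 MMTV-luciferase cells, agonist R1881 at 0.5 nM final, 16 hr exposure at 37C and 0% CO2, luminescent detection.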

[17] = qHTS assay to identify small molecule HDAC inhibitors - cell viability counter screen (AID 1259365)
Procedure, shortened: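 To flag cytotoxic hits, 1,500 wild-type HCT-116 cells per well, plated the day before, receive test compounds for 2hr at 37 C before CellTiter-Glo reagent and a luminescence read.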

[18] = qHTS assay to identify small molecule agonists of the sonic hedgehog signaling (Shh) pathway - cell viability counter screen (AID 1259366); further: nearly all actives have a fitted effect of over 50% in size; further: potency means the concentration at half of the fitted maximal effect
Procedure, shortened: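 Fluorescence from CellTiter-Fluor reports live cells in this counter screen. NIH/3T3-derived Gli1-Luc reporter cells receive test compounds for 24hr at 37C; reagent goes in at 23hr.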

[19] = qHTS assay to identify small molecule antagonists of the sonic hedgehog signaling (Shh) pathway - cell viability counter screen (AID 1259367); further: nearly all actives have a fitted effect of over 55% in size; further: potency means the concentration at half of the fitted maximal effect
Procedure, shortened: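 CellTiter-Fluor signal in conditioned medium-stimulated 3T3 Gli1-Luc cells, 23 hr compound exposure, 37C.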

[20] = qHTS RealTime-Glo MT Cell Viability Assay in HEK293 cells - 0 hour (AID 1224880); further: top concentration of the series differs between compounds; nearly all actives have a fitted effect of over 45% in size
Procedure, shortened: as §4

Row | Compound | Potency [1] | Potency [2] | Potency [3] | Potency [4] | Potency [5] | Potency [6] | Potency [7] | Potency [8] | Potency [9] | Potency [10] | Potency [11] | Potency [12] | Potency [13] | Potency [14] | Potency [15] | Potency [16] | Potency [17] | Potency [18] | Potency [19] | Potency [20]
1 | CC(C)COCC(CN(Cc1ccccc1)c1ccccc1)N1CCCC1 (centres undefined) | 23.9 µM (active) | inactive | 21.3 µM (active) | 21.3 µM (active) | 21.3 µM (active) | 15.1 µM (active) | 15.1 µM (active) | 23.9 µM (active) | 23.9 µM (active) | 29.8 µM (active) | 29.8 µM (active) | inactive | inactive | – | – | – | – | – | – | –
2 | CCC(=O)C1CC(C(C)C)CC=C1C (centres undefined) | inactive | inactive | inactive | inactive | inactive | inactive | inactive | inactive | inactive | inactive | – | – | inactive | inactive | inactive | inactive | inactive | inactive | inactive | –
3 | C=Cc1ccc(S(=O)(=O)O)cc1 | – | 49 µM (active) | 54.9 µM (active) | – | inactive | inactive | inactive | – | 54.9 µM (active) | inactive | inactive | inactive | inactive | inactive | inactive | – | – | inactive | – | inactive
4 | CC(=O)Nc1cc(S(=O)(=O)O)cc2cc(S(=O)(=O)O)c(N=Nc3ccccc3)c(O)c12 | inactive | inactive | inactive | inactive | inactive | inactive | inactive | inactive | inactive | 27.3 µM (active) | – | – | inactive | inactive | 19.3 µM (active) | – | – | 27.3 µM (active) | 24.3 µM (active) | –
5 | CN(C)CCC=C1c2ccccc2C=Cc2ccccc21 | inactive | inactive | 23.9 µM (active) | inactive | inactive | inactive | inactive | inactive | inactive | inactive | – | – | inactive | – | inactive | – | inactive | inactive | inactive | –
6 | CC1(C)O[C@@H]2C[C@H]3[C@@H]4C[C@H](F)C5=CC(=O)C=C[C@]5(C)[C@H]4[C@@H](O)C[C@]3(C)[C@]2(C(=O)CO)O1 | inactive | inactive | inactive | inactive | inactive | inactive | inactive | inactive | inactive | inactive | inactive | inactive | inactive | – | inactive | – | – | inactive | inactive | –
7 | Cc1cc(O)ccc1O | – | inactive | inactive | inactive | inactive | – | – | – | inactive | inactive | – | – | inactive | inactive | – | – | inactive | 13.8 µM (active) | – | inactive
8 | OC1(c2ccccc2)CCNCC1 | inactive | inactive | inactive | inactive | inactive | inactive | inactive | inactive | inactive | inactive | – | – | inactive | inactive | inactive | inactive | inactive | inactive | inactive | –
9 | CC(C)c1nc(CN(C)C(=O)N[C@H](C(=O)N[C@@H](Cc2ccccc2)C[C@H](O)[C@H](Cc2ccccc2)NC(=O)OCc2cncs2)C(C)C)cs1 | – | inactive | – | inactive | inactive | 21.3 µM (active) | – | inactive | inactive | inactive | inactive | inactive and 10 µM (active) | inactive | inactive | – | – | inactive | 6.68 µM (active) | 7.5 µM (active) | –
10 | CC(O)c1ccccc1 (centres undefined) | inactive | inactive | – | inactive | inactive | inactive | inactive | – | inactive | inactive | inactive | – | inactive | inactive | inactive | – | – | inactive | inactive | –
11 | C=CC(=O)OCC1CC2CC1C1CCC(COC(=O)C=C)C21 (centres undefined) | 49 µM (active) | inactive | – | inactive | – | – | inactive | – | inactive | inactive | – | – | inactive | inactive | inactive | – | inactive | – | – | –
12 | CCOc1cccc(-n2cc(C(=O)N3CCN(c4cc(C(=O)O)c5ccccc5c4)CC3)nc2-c2ccc(C)cc2)c1 | inactive | inactive | inactive | inactive | inactive | inactive | – | inactive | inactive | inactive | – | – | inactive | – | inactive | inactive | – | inactive | inactive | –
13 | C[C@@H](CN(C)C)CN1c2ccccc2Sc2ccccc21 | 13.4 µM (active) | inactive | 26.8 µM (active) | inactive | – | – | inactive | inactive | inactive | inactive | inactive | – | inactive | – | inactive | – | – | – | – | –
14 | CC(=O)[C@H]1[C@H](C#N)C[C@H]2[C@@H]3CC=C4C[C@@H](O)CC[C@]4(C)[C@H]3CC[C@@]21C | inactive | inactive | inactive | inactive | inactive | – | inactive | inactive | inactive | inactive | inactive | – | inactive | – | inactive | – | inactive | inactive | inactive | –
15 | Nc1ccc(N=Nc2ccccc2)c(N)c1 | inactive | inactive | inactive | inactive | – | 42.7 µM (active) | – | inactive | inactive | – | – | – | 1.5 µM (active) | inactive | 26.7 µM (active) | – | inactive | – | – | –
16 | c1cc(N(CC2CO2)CC2CO2)ccc1Cc1ccc(N(CC2CO2)CC2CO2)cc1 (centres undefined) | – | inactive | – | inactive | – | 43.6 µM (active) | – | inactive | inactive | inactive | – | – | – | inactive | inactive | 27.3 µM (active) | inactive | 54.5 µM (active) | 54.5 µM (active) | –
17 | CCOC(=O)OC(C)OC(=O)[C@@H]1N2C(=O)[C@@H](NC(=O)[C@H](N)c3ccccc3)[C@H]2SC1(C)C (some centres undefined) | inactive | inactive | inactive | inactive | inactive | inactive | inactive | inactive | inactive | inactive | – | inactive | inactive | – | – | – | inactive | inactive | inactive | –
